# Assay outcomes deposited in PubChem BioAssay by Sanford-Burnham Center for Chemical Genomics.
# Most compounds without a hit are left out; they make up all but 1.1% or so of the library.
# FAS TE block = blocks the thioesterase domain of human fatty acid synthase. P49327. 360,000 tested, 0.67% active. AID 602261. recombinant FAS-TE, OMFH fluorogenic substrate, fluorescence endpoint. inhibition, % at 15 µM;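 active = compounds whose normalised, plate-corrected inhibition of enzyme fluorescence in the single-dose primary screen is 50% or more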;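 note: 0% = DMSO with enzyme and 100% = substrate without enzyme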
# NPR1 activator = GC-A (human) enzyme activation | 370,000 tested, 0.14% active | HEK293 GC-A cells, cGMP TR-FRET, EC30 ANP; 0% at EC30 ANP, 100% saturating ANP | activation, % at 10 µM; in the data active = activation above about 40%
# GC-B act = GC-B (human) receptor activation; P20594; HEK293-GC-B cells, CNP EC30, cGMP TR-FRET; 0% at EC30 CNP, 100% saturating CNP; activation, % at 10 µM; 370,000 tested, 0.11% active; AID 1920062;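 active = activation at 10 µM reaching about 35% in either raw or pattern-adjusted values, limit read from the data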
# aDG glyco up = increases alpha dystroglycan glycosylation; Pro5-aDG cells, alpha-DG glycosylation AlphaScreen (IIH6); 0% Pro5, 100% B10-LARGE cell signal; activation, % at 10 µM; AID 624168; 360,000 tested, 0.22% active;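 active = activation of at least 8% versus controls, or a plate z-score of at least 8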;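 note: Pro5 are CHO cells carrying HIG-tagged alpha-DG that lacks glycosylation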
# * marks the source's active call; other numbers are inactive results; . = no result shown.
SMILES,FAS TE block,NPR1 activator,GC-B act,aDG glyco up
C#CCOCCOCCOCCNc1nc(N2CCN(C(=O)[C@H](CCCCN)n3cc([C@@H](N)CC(C)C)nn3)CC2)nc(N2CCN(C(=O)[C@H](Cc3cc4ccccc4[nH]3)n3cc([C@@H](N)CC(C)C)nn3)CC2)n1,.,-2,4,.
COC(=O)C1CN(Cc2ccc(OC)cc2)CCS(=O)(=O)N1Cc1ccc(OC)cc1 (stereo not drawn),.,-6,-8,.
CCN(CC)c1ccc(C(=C2C=CC(=[N+](CC)CC)C=C2)c2ccccc2)cc1,82*,-44,39*,-1
COc1ccc(CNC2CCC23CCC(C)CC3)cc1OC (stereo not drawn),.,-7,-6,.
Cc1ccc(S(=O)(=O)CC(=O)c2ccc([N+](=O)[O-])cc2)cc1,17,-3,6,0
Cc1cnc(NC(=O)CSc2nnc(COc3c(C)cccc3C)o2)s1,8,1,97*,0
Cc1ccc(S(=O)(=O)N2CCC(C(=O)NCc3cccs3)CC2)cc1,.,-2,-2,.
CCN(Cc1ccccc1)C(=O)COC(=O)c1cnc(C)cn1,-5,0,0,0
Cc1cc(C)c(S(=O)(=O)/N=C2/C=C(SCC(=O)O)C(=O)c3ccccc32)cc1C,6,.,.,12*
CN1CCCN(C(=O)CN2C(=O)CC(C)(C)S(=O)(=O)c3ccccc32)CC1,.,0,-2,.
CCOc1ccc(S(N)(=O)=O)cc1-c1nc2c(C(C)(C)C)nn(C)c2c(=O)[nH]1,3,52*,61*,0
CC(C)C[C@H]1COc2cc(F)ccc2S(=O)(=O)N1C,.,0,8,.
O=C(Cn1nc(-c2ccco2)ccc1=O)Nc1cc(Cl)ccc1Cl,29,2,-4,0
CCCCOc1ccc(C(=O)NCC(=O)OC2CCOC2=O)cc1 (stereo not drawn),-8,57*,3,0
COC(=O)c1cc(/C=C/c2ccccc2)on1,-9,59*,6,0
FC(F)(F)c1cccc(N2CCN(C(=S)NC3CCCC3)CC2)c1,32,4,0,1
CCOC(=O)c1[nH]cnc1N=Nc1c(O)ccc2ccccc12,-3,36,38*,1
CCOc1ccc(NC(=S)Nc2ccc3nsnc3c2)cc1,10,-2,-6,7.8*
CC1(C)Cc2ccccc2C2=NNC(=O)C2=N1,-5,2,1,9.0*
Cc1ccc2[nH]c3c(NCc4ccco4)ncnc3c2c1,-4,5,3,4.7*
CC(C)C(=O)N1CCC2(CC1)Oc1ccc(Cl)cc1C(=O)C21CC(c2ccccc2)=NO1 (stereo not drawn),57*,0,-9,0
O=C(Cn1nnc(-c2ccccc2)n1)OC1CCOC1=O (stereo not drawn),-10,54*,1,0
CCOC(=O)[C@H]1[C@H]2COc3cc(OC)ccc3[C@@H]2N2C(=O)c3cc(OC)ccc3NC(=O)[C@@]12C,-2,-5,-5,0
C[C@H](O)[C@@H]1CN2CCc3c([nH]c4cccc(-c5ccccc5)c34)[C@@H]2C[C@@H]1N(C)C(=O)C1CCCCC1,.,6,6,.
COc1ccc(C2C(C(=O)N3CCN(c4ccccc4Cl)CC3)CC(=O)N2c2ccc(OC)cc2)cc1 (stereo not drawn),.,1,-2,.
SMILES,FAS TE block,NPR1 activator,GC-B act,aDG glyco up
CC(=O)N(c1ccccc1Cl)S(=O)(=O)c1ccc(Cl)cc1,5,-2,-3,0
O=C1C=CC(=O)N1CCCCCCCCCCN1C(=O)C=CC1=O,30,30,44*,0
Cc1ccc(C(C(=O)NC2CCCC2)N(C(=O)Cc2cccs2)c2ccc3c(c2)OCCO3)cc1 (stereo not drawn),61*,-12,-4,0
COc1cc(C(=O)NCCC(c2ccccc2)c2ccccc2)cc(OC)c1OC,21,3,118*,0
O=C1[C@H]2[C@@H](c3ccc(F)cc3)N3C(=O)N(c4cccc(F)c4)C(=O)[C@@]3(Cc3ccccc3)[C@H]2C(=O)N1C1CCCCC1,46,-12,-14,0
Cc1ccc(F)c(Cn2cnc3c(cnn3C(C)(C)C)c2=O)c1Cl,23,32,38*,1
C#CCN(C[C@H]1[C@H](OC(=O)NC2CC2)[C@H](OC(=O)NC2CC2)C[C@H]2C(=O)N(c3ccccc3)C(=O)[C@@H]12)S(=O)(=O)c1ccc(C)cc1,-4,4,3,0
CC1C(=O)N(Cc2cn(CCC3OCCCO3)nn2)CCS(=O)(=O)N1Cc1ccc(-c2ccccc2)cc1 (stereo not drawn),2,16,1,0
CCN(CC)CCSc1nc2c([nH]1)c(=S)n(C)c(=O)n2C,-5,2,2,1
